Measured values: PubChem BioAssay (EPA / NIEHS)
Records with an inconclusive call do not appear. The source made the active and inactive calls. How the source made its calls: active means hit-call score of the fitted dose curve at least 0.9, where 1 is the maximum; inconclusive means response in the unintended direction; inactive means score below 0.9.

Legend:
[1] = TOX21_p53_BLA_p2_viability: Viability Assessment in the Tox21 HCT-116 p53 Agonism Beta-lactamase Assay, Phase 2 (AID 2283591);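 further: compound exposure lasted 16 h at 37 °C; actives lower the ATP signal meaning cytotoxicity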
Summary of the method: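 HCT-116 p53-bla cells (4000/well) rested 5 h at 37C, then received compounds in DMSO (217-fold dilution) for 16 h at 37C, 5% CO2. After the CCF4 read, CellTiter-Glo was added; ATP luminescence was read after 30 min at room temperature.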

[2] = molecular target: Cellular tumor antigen p53 (Homo sapiens) (UniProt P04637); assay: TOX21_p53_BLA_p2_ratio: Tox21 HCT-116 p53 Agonism Beta-lactamase Assay, Ratio, Phase 2 (AID 2283592)
Summary of the method: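 In this cell-based reporter format, HCT116 cells were dosed with chemicals delivered from DMSO by 217-fold dilution and incubated 16 h at 37C. Emission at 460 and 530 nm after 2 h CCF4-AM loading provided the ratio, fitted upward versus DMSO.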

[3] = TOX21_p53_BLA_p3_viability: Viability Assessment in the Tox21 HCT-116 p53 Agonism Beta-lactamase Assay, Phase 3 (AID 2283593);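 further: cells exposed to compound for 16 h before reading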
Summary of the method: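 HCT-116 cells (4000/well) rested 5 h at 37C, then got DMSO compounds by pin tool (217-fold dilution) for 16 h at 37C, 5% CO2. After the bla read, CellTiter-Glo was added and luminescence read at 30 min, room temperature.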

[4] = molecular target: Cellular tumor antigen p53 (Homo sapiens) (UniProt P04637); assay: TOX21_p53_BLA_p3_ratio: Tox21 HCT-116 p53 Agonism Beta-lactamase Assay, Ratio, Phase 3 (AID 2283596)
Summary of the method: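 HCT116 p53-bla cells (4000/well) given compound in DMSO (217-fold dilution) after 5 h, incubated 16 h at 37C. CCF4-AM substrate 2 h at room temperature; 460/530 nm emission ratio, gain fitted against DMSO.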

[5] = TOX21_p53_BLA_p4_viability: Viability Assessment in the Tox21 HCT-116 p53 Agonism Beta-lactamase Assay, Phase 4 (AID 2283597);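 further: hits lower the luminescence signal meaning cytotoxicity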
Summary of the method: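 We seeded HCT116 p53 reporter cells at 4000/well and waited 5 h. We then added compounds in DMSO at a 217-fold dilution and incubated for 16 h. Viability was read as CellTiter-Glo luminescence after 30 min at RT.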

[6] = molecular target: Cellular tumor antigen p53 (Homo sapiens) (UniProt P04637); assay: TOX21_p53_BLA_p5_ratio: Tox21 HCT-116 p53 Agonism Beta-lactamase Assay, Ratio, Phase 5 (AID 2283599)
Summary of the method: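 HCT-116 cells carrying a p53-inducible beta-lactamase reporter were seeded at 4000 cells/well and dosed after 5 h with compound in DMSO (217-fold dilution). After 16 h at 37C, CCF4-AM substrate was added for 2 h, and the 460/530 nm emission ratio was scored as gain-of-signal versus DMSO.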

[7] = TOX21_p53_BLA_p5_viability: Viability Assessment in the Tox21 HCT-116 p53 Agonism Beta-lactamase Assay, Phase 5 (AID 2283600)
Summary of the method: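 Compounds, pinned from DMSO at 217-fold dilution, were left on the cells for 16 h. The viability endpoint was ATP content measured by CellTiter-Glo luminescence, where falling signal reflects cytotoxicity.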

[8] = molecular target: Cellular tumor antigen p53 (Homo sapiens) (UniProt P04637); assay: TOX21_p53_BLA_p4_ratio: Tox21 HCT-116 p53 Agonism Beta-lactamase Assay, Ratio, Phase 4 (AID 2283601)
Summary of the method: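 HCT116 cells carrying an inducible beta-lactamase reporter were plated at 4000 cells/well, rested 5 h, then exposed to compounds in DMSO (217-fold dilution) for 16 h at 37C. CCF4-AM substrate was loaded 2 h at room temperature; 460/530 nm emission ratio scored gain-of-signal versus DMSO.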

Chain of Cellular tumor antigen p53 (Homo sapiens) (P04637 whole entry, looked up): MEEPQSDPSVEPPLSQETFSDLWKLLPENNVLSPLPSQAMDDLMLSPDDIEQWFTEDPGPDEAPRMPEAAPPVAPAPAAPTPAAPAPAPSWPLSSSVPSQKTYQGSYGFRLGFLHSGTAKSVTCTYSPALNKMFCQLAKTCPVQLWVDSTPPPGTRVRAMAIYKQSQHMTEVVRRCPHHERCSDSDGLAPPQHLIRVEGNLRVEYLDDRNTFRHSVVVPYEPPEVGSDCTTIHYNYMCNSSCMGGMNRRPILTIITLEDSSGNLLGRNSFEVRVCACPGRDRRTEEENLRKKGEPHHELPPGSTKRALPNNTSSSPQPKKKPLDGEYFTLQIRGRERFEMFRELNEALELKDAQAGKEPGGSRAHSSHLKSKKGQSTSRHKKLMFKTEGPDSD

## CCC(C)(C)c1ccc(CC(C)CN2C[C@@H](C)O[C@@H](C)C2)cc1 (some centres not stated)
[1]
  outcome: inactive
[2]
  outcome: inactive
[3]
  outcome: inactive
[4]
  outcome: inactive
[5]
  AC50: 32.7 µM (active)
[6]
  outcome: inactive
[7]
  outcome: inactive
[8]
  outcome: inactive

## COc1cccc2c1C(=O)c1c(O)c3c(c(O)c1C2=O)C[C@@](O)(C(=O)CO)C[C@@H]3O[C@H]1C[C@H](N)[C@H](O[C@@H]2CCCCO2)[C@H](C)O1
[1]
  AC50: 7.4 µM (active)
[2]
  AC50: 6.79 µM (active)
[3]
  AC50: 7.5 µM (active)
[4]
  AC50: 7.49 µM (active)
[5]
  AC50: 7.64 µM (active)
[6]
  AC50: 7.29 µM (active)
[7]
  outcome: inactive
[8]
  AC50: 7.58 µM (active)

## CCCCCCCCCCCCCCC(=O)O
[1]
  outcome: inactive
[2]
  outcome: inactive
[3]
  outcome: inactive
[4]
  outcome: inactive
[5]
  outcome: inactive
[6]
  outcome: inactive
[7]
  outcome: inactive
[8]
  outcome: inactive

## c1ccc(-c2ccc(C(c3ccccc3)n3ccnc3)cc2)cc1 (configuration not stated)
[1]
  outcome: inactive
[2]
  AC50: 35.9 µM (active)
[3]
  outcome: inactive
[4]
  AC50: 39.5 µM (active)
[5]
  AC50: 38.2 µM (active)
[6]
  AC50: 36.5 µM (active)
[7]
  outcome: inactive
[8]
  AC50: 34.1 µM (active)

## COc1c(C)c2c(c(O)c1C/C=C(\C)CCC(=O)O)C(=O)OC2
[1]
  outcome: inactive
[2]
  AC50: 0.0608 µM (active)
[3]
  outcome: inactive
[4]
  AC50: 0.102 µM (active)
[5]
  AC50: 0.224 µM (active)
[6]
  AC50: 0.127 µM (active)
[7]
  outcome: inactive
[8]
  AC50: 0.091 µM (active)

## CC(C)Oc1ccc2c(=O)c(-c3ccccc3)coc2c1
[1]
  outcome: inactive
[2]
  outcome: inactive
[3]
  outcome: inactive
[4]
  outcome: inactive
[5]
  outcome: inactive
[6]
  outcome: inactive
[7]
  outcome: inactive
[8]
  outcome: inactive

## CCCCNc1cc(C(=O)O)cc(S(N)(=O)=O)c1Oc1ccccc1
[1]
  outcome: inactive
[2]
  outcome: inactive
[3]
  outcome: inactive
[4]
  outcome: inactive
[5]
  outcome: inactive
[6]
  outcome: inactive
[7]
  outcome: inactive
[8]
  outcome: inactive

## O[C@@H]([C@H](O)[C@H](O)CBr)[C@H](O)CBr
[1]
  outcome: inactive
[2]
  outcome: inactive
[3]
  outcome: inactive
[4]
  outcome: inactive
[5]
  outcome: inactive
[6]
  outcome: inactive
[7]
  outcome: inactive
[8]
  outcome: inactive

## CCCCCCCCCCCCCCCCC(C(=O)O)C(O)(CC(=O)O)C(=O)O (configuration not stated)
[1]
  outcome: inactive
[2]
  outcome: inactive
[3]
  AC50: 42.3 µM (active)
[4]
  AC50: 41.2 µM (active)
[5]
  outcome: inactive
[6]
  AC50: 38.7 µM (active)
[7]
  AC50: 34.3 µM (active)
[8]
  outcome: inactive

## CCN(CC)CCCC(C)Nc1c2ccc(Cl)cc2nc2ccc(OC)cc12 (configuration not stated)
[1]
  outcome: inactive
[2]
  AC50: 25.8 µM (active)
[3]
  outcome: inactive
[4]
  AC50: 23.7 µM (active)
[5]
  outcome: inactive
[6]
  AC50: 38.7 µM (active)
[7]
  outcome: inactive
[8]
  AC50: 35.1 µM (active)

## c1ccc(OCc2ccc(CCCN3CCOCC3)cc2)cc1
[1]
  outcome: inactive
[2]
  outcome: inactive
[3]
  outcome: inactive
[4]
  outcome: inactive
[5]
  outcome: inactive
[6]
  outcome: inactive
[7]
  outcome: inactive
[8]
  outcome: inactive

## CCOc1ccc(Cc2nccc3cc(OCC)c(OCC)cc23)cc1OCC
[1]
  outcome: inactive
[2]
  outcome: inactive
[3]
  outcome: inactive
[4]
  outcome: inactive
[5]
  outcome: inactive
[6]
  outcome: inactive
[7]
  outcome: inactive
[8]
  outcome: inactive

## CCCCCCCCS(=O)C(C)Cc1ccc2c(c1)OCO2 (configuration not stated)
[1]
  AC50: 78.9 µM (active)
[2]
  AC50: 39.3 µM (active)
[3]
  outcome: inactive
[4]
  AC50: 90.9 µM (active)
[5]
  AC50: 74.7 µM (active)
[6]
  AC50: 86.8 µM (active)
[7]
  AC50: 58.2 µM (active)
[8]
  AC50: 88.7 µM (active)

## CCCCCCCCCCCCCCCCCCNC(=O)OC1CCN(C(=O)OC[C@H](COC(=O)N(Cc2cccc[n+]2CC)C(=O)c2ccccc2OC)OC)CC1
[1]
  outcome: inactive
[2]
  outcome: inactive
[3]
  outcome: inactive
[4]
  outcome: inactive
[5]
  AC50: 30.2 µM (active)
[6]
  AC50: 35.7 µM (active)
[7]
  outcome: inactive
[8]
  AC50: 38.4 µM (active)

## Clc1ccc(C(Cn2ccnc2)OCc2c(Cl)cccc2Cl)c(Cl)c1 (configuration not stated)
[1]
  outcome: inactive
[2]
  AC50: 17.7 µM (active)
[3]
  outcome: inactive
[4]
  AC50: 17.9 µM (active)
[5]
  outcome: inactive
[6]
  outcome: inactive
[7]
  outcome: inactive
[8]
  AC50: 16.7 µM (active)

## NC1(c2ccc(-c3nc4ccn5c(=O)[nH]nc5c4cc3-c3ccccc3)cc2)CCC1
[1]
  outcome: inactive
[2]
  outcome: inactive
[3]
  outcome: inactive
[4]
  outcome: inactive
[5]
  AC50: 8.62 µM (active)
[6]
  outcome: inactive
[7]
  outcome: inactive
[8]
  outcome: inactive

## [O]=[Bi]
[1]
  outcome: inactive
[2]
  outcome: inactive
[3]
  outcome: inactive
[4]
  outcome: inactive
[5]
  outcome: inactive
[6]
  outcome: inactive
[7]
  outcome: inactive
[8]
  outcome: inactive

## O[C@@H](CNC[C@H](O)[C@H]1CCc2cc(F)ccc2O1)[C@@H]1CCc2cc(F)ccc2O1
[1]
  AC50: 34.9 µM (active)
[2]
  outcome: inactive
[3]
  outcome: inactive
[4]
  outcome: inactive
[5]
  AC50: 33.5 µM (active)
[6]
  AC50: 37.1 µM (active)
[7]
  AC50: 43.1 µM (active)
[8]
  AC50: 43.4 µM (active)

## CCCCCCCCCCCC[n+]1ccc2ccccc2c1
[1]
  AC50: 33.6 µM (active)
[2]
  AC50: 11 µM (active)
[3]
  AC50: 35.9 µM (active)
[4]
  AC50: 15 µM (active)
[5]
  AC50: 23 µM (active)
[6]
  AC50: 28.5 µM (active)
[7]
  AC50: 33.4 µM (active)
[8]
  AC50: 21.8 µM (active)

## CCNC(=O)N1CCN(CCCC(c2ccc(F)cc2)c2ccc(F)cc2)CC1
[1]
  outcome: inactive
[2]
  outcome: inactive
[3]
  outcome: inactive
[4]
  outcome: inactive
[5]
  outcome: inactive
[6]
  outcome: inactive
[7]
  outcome: inactive
[8]
  outcome: inactive

## CCN(CC)CCOc1ccc(-c2nc3cc(Cl)ccc3s2)cc1
[1]
  AC50: 44.8 µM (active)
[2]
  outcome: inactive
[3]
  outcome: inactive
[4]
  outcome: inactive
[5]
  AC50: 36.3 µM (active)
[6]
  outcome: inactive
[7]
  outcome: inactive
[8]
  outcome: inactive

## O=C1c2c(O)ccc([N+](=O)[O-])c2C(=O)c2c([N+](=O)[O-])ccc(O)c21
[1]
  AC50: 7.2 µM (active)
[2]
  AC50: 25.4 µM (active)
[3]
  AC50: 9.74 µM (active)
[4]
  AC50: 28.7 µM (active)
[5]
  AC50: 11.7 µM (active)
[6]
  AC50: 30.2 µM (active)
[7]
  AC50: 9.58 µM (active)
[8]
  AC50: 20.7 µM (active)

## CO[Si](CCCNc1ccccc1)(OC)OC
[1]
  outcome: inactive
[2]
  outcome: inactive
[3]
  outcome: inactive
[4]
  outcome: inactive
[5]
  outcome: inactive
[6]
  outcome: inactive
[7]
  outcome: inactive
[8]
  outcome: inactive

## C=COCC1CCC(CO)CC1 (configuration not stated)
[1]
  outcome: inactive
[2]
  outcome: inactive
[3]
  outcome: inactive
[4]
  outcome: inactive
[5]
  outcome: inactive
[6]
  outcome: inactive
[7]
  outcome: inactive
[8]
  outcome: inactive
